Common to all, as to assay: PBM binding z-score (relative to random genomic background probes); higher = stronger binding; sequences stand for … in GC…GCGATTGACAGCGTAGAATGAAGG
Assay [1] deals with FXR:RXRa (NR concentration 270 nM, RXRa partner concentration 90 nM). In outline:
(§1)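 Binding buffer was PBS pH 7.4 with 2% milk, 0.02% Triton X-100, 1 mM DTT, 0.2 mg/mL BSA and 0.4 mg/ml salmon testes DNA. In it, ligand-free nuclear receptor dimers were incubated 1 h on custom Agilent 4×180K protein-binding microarrays carrying double-stranded probes. Antibodies against each partner (one per run) detected binding, and z-scores were calculated against random background probes after regression normalization of scanned fluorescence.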

Assay [2] has as its system LXRa:RXRa (NR concentration 270 nM, RXRa partner concentration 90 nM). In outline: as §1
Assay [3] concerns LXRa homodimer (NR concentration 270 nM). In a few lines: as §1
Assay [4] relates to LXRb:RXRa (NR concentration 270 nM, RXRa partner concentration 90 nM). In outline: as §1
For assay [5], the system named is LXRb homodimer (NR concentration 270 nM). In a few lines:
as §1

In assay [6] the test system is PPARa:RXRa (NR concentration 270 nM, RXRa partner concentration 90 nM). In outline: as §1
For assay [7], the system named is PPARg:RXRa (NR concentration 180 nM, RXRa partner concentration 90 nM). In outline: as §1
Assay [8] concerns PPARg:RXRa 270nM:90nM, anti-RXR (NR concentration 270 nM, RXRa partner concentration 90 nM). In outline: as §1
The subject of assay [9] is PPARg:RXRa 30nM:10nM, anti-RXR (NR concentration 30 nM, RXRa partner concentration 10 nM). In outline:
as §1

In assay [10] the test system is PPARg:RXRa 90nM:30nM, anti-RXR (NR concentration 90 nM, RXRa partner concentration 30 nM). In outline: as §1
Assay [11] deals with PPARg:RXRa DBDmut IVT, anti-RXR (DBD mutation: RXRa K156A/R161A, NR concentration 270 nM, RXRa partner concentration 90 nM). In outline: as §1
The subject of assay [12] is PPARg:RXRa IVT, anti-PPARg (NR concentration 270 nM, RXRa partner concentration 90 nM). In a few lines:
as §1

Assay [13] deals with PPARg DBDmut:RXRa IVT, anti-PPARg (DBD mutation: PPARg1 K132A/R137A, NR concentration 270 nM, RXRa partner concentration 90 nM). In outline: as §1
Assay [14] concerns PPARg DBDmut IVT, anti-PPARg (DBD mutation: PPARg1 K132A/R137A, NR concentration 270 nM). In outline:
as §1

The test system of assay [15] is PPARg homodimer (NR concentration 180 nM). In a few lines: as §1
Assay [16] deals with PXR:RXRa (NR concentration 270 nM, RXRa partner concentration 90 nM). In outline: as §1
Assay [17] deals with PXR homodimer (NR concentration 270 nM). In a few lines:
as §1

The test system of assay [18] is RARa:RXR (NR concentration 270 nM, RXRa partner concentration 90 nM). In outline:
as §1

Assay [19] concerns RARa homodimer (NR concentration 270 nM). In outline:
as §1

The subject of assay [20] is RARb:RXRa (NR concentration 270 nM, RXRa partner concentration 90 nM). In outline: as §1

On to CAAACTTGGTCACGAAAGGTCAAAGTCGAATGAC, for which the PBM binding z-score in [1] was 5.56; in [2], 6.11; in assay [3], 5.72; in [4], 5.74; in assay [5] it was 2.04; in assay [6] it was 5.22. Further, the PBM binding z-score in assay [7] turned out to be 4.84; in assay [8], 5.24; in [9], 2.75; in assay [10] it was 4.59; in assay [11], 2.71; in assay [12] it was 4.16. The PBM binding z-score is 0.428 in assay [13]; 0.593 in assay [14]; 4.33 in assay [15]; 6.21 in assay [16]; 1.66 in [17]; 6.77 in [18]. The PBM binding z-score in assay [19] was 3.25; in assay [20] it was 4.68.

On to TCATGTAGATCAATAGAGGTTAAGAAAGTGCGCT, for which the PBM binding z-score was determined as 1.01 in assay [1]; 3.41 in assay [2]; 0.701 in [3]; 1.95 in assay [4]; 0.112 in [5]; 1.83 in assay [6]. For the same sequence, the PBM binding z-score in assay [7] worked out at 0.225; in [8], 1.59; in assay [9], 3.1; in assay [10], 1.96; in assay [11], 2.25; in assay [12], 0.891. The PBM binding z-score was 0.493 in assay [13]; 0.436 in [14]; 0.475 in [15]; 3.08 in assay [16]; 0.426 in assay [17]; 1.85 in assay [18]. Besides, the results for the PBM binding z-score in assay [19] and in [20] were 0.825 and 1.02, respectively.

With GGAACGAGGGCAACTTGATAGCAGAGTTTGATGG, the PBM binding z-score was 0.815 in assay [1]; 0.375 in assay [2]; -0.472 in assay [3]; 0.468 in [4]; -0.203 in assay [5]; 1.53 in [6]. In addition, the PBM binding z-score is 1.63 in assay [7]; 1.28 in assay [8]; -0.0805 in assay [9]; 0.883 in assay [10]; 4.45 in assay [11]; 3.29 in assay [12]. The PBM binding z-score in assay [13] is 0.236; in assay [14] it was 0.0207; in assay [15] it was 0.796; in assay [16], 0.872; in assay [17] it was 0.418; in assay [18], 0.629. Moreover, the results for the PBM binding z-score in assay [19] and in assay [20] were 0.251 and 2.72, respectively.

As for ACACACAGGTGAGTGAAGGTAACTCAGCTGGACG, the PBM binding z-score in [1] is 0.469; in [2] it was 0.195; in [3] it was -0.241; in [4] it was -0.0782; in [5], -0.78; in assay [6], 0.352. The PBM binding z-score was 0.931 in assay [7]; 0.0284 in assay [8]; -0.027 in [9]; -0.278 in assay [10]; 0.846 in [11]; 1.04 in [12]. Moreover, the PBM binding z-score in assay [13] is 0.1; in assay [14], -0.00713; in assay [15] it was 0.147; in assay [16], -0.122; in [17], -0.17; in assay [18], 0.0752. Also, the figures for the PBM binding z-score in assay [19] and in assay [20] were -0.0711 and 0.791, respectively.

In the case of ATCGAAAGGTCGAGGTGAGTATAGAGAAAGGGAA, the PBM binding z-score in [1] was found to be 4.21; in assay [2], 3.57; in assay [3], 0.072; in assay [4], 2.77; in assay [5], 0.504; in [6] it was 4.79. Moreover, the PBM binding z-score in [7] turned out to be 3.78; in assay [8] it was 3.66; in assay [9] it was 1.28; in assay [10] it was 2.62; in [11] it was 0.752; in assay [12] it was 2.38. Also, the PBM binding z-score in assay [13] is 0.636; in [14] it was 0.688; in [15], 1.8; in [16] it was 2.49; in [17] it was 0.362; in assay [18], 3.37. Further, the PBM binding z-score in assay [19] was determined as 0.75; in assay [20] it was 4.18.

For the sequence AATACAGGGTCACTAGGCTAGAGTAGGTACGAAT, the PBM binding z-score in assay [1] amounted to 6.21; in [2], 5.05; in [3] it was 0.889; in [4] it was 3.9; in [5], 0.775; in assay [6], 5.9. The PBM binding z-score is 7.63 in assay [7]; 6.19 in assay [8]; 2.53 in assay [9]; 5.09 in assay [10]; 3.32 in assay [11]; 5.41 in assay [12]. Moreover, the PBM binding z-score in assay [13] worked out at 1.74; in [14] it was 1.68; in assay [15], 2.15; in assay [16], 2.96; in assay [17], 0.638; in [18], 3.99. The PBM binding z-score in assay [19] was found to be 1.21; in assay [20], 4.28.

In the case of CCGACTGGGGCATAAGGTTACCATAAGCCAGCCC, the PBM binding z-score in assay [1] is 0.197; in assay [2], 1.68; in assay [3], -0.354; in assay [4], 0.645; in [5], -1.33; in assay [6] it was 1.75. In addition, the PBM binding z-score in assay [7] came out at 2.29; in [8], 3.15; in assay [9] it was 0.853; in assay [10], 2.5; in assay [11], 2.93; in assay [12] it was 3.01. Moreover, the PBM binding z-score in [13] was -0.979; in assay [14] it was -1.34; in [15] it was 0.447; in [16], 0.164; in assay [17], -0.32; in [18] it was 1.11. For the same sequence, the PBM binding z-score in assay [19] is -0.464; in assay [20] it was 1.66.
